Sfp PPTase inh: inhibitors of Bacillus subtilis Sfp phosphopantetheinyl transferase; Q9F4F7; Biochemical Sfp PPTase activity, qHTS; Potency, µM, for the others: largest response in the series, negative = inhibition, actives largely listed as inhibitors; hit rate 3.5% among 310,000;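 further: the enzyme is Sfp with the accession as filed and its product quenches rhodamine fluorescence; potency means the concentration at half of the fitted maximal effect; 0% = enzyme reaction without inhibitor and -100% = no enzyme wells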
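Fluorescence-quenching assay: 15 nM Sfp-PPTase preincubated 15 min at room temperature with compound, then 5 uM rhodamine-CoA and 12.5 uM BHQ-2-labelled YbbR peptide added. Fluorescence (ex 525/em 598 nm) read at start and after 30 min; difference gives rate.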
G9a inh: G9a (human) methyltransferase inhibition | G9a H3K9 monomethylation, AlphaScreen, 2 h | AID 504332 | hit rate 8.8% among 350,000 | Potency, µM (titrated, usually from 102 µM), inactives show at the top dose activity, negative = inhibition, usual class: inhibitors | Q96KQ7; further: potency means the concentration at half of the fitted maximal effect; nearly all actives have a fitted effect of over 75% in size
Target sequence (Q96KQ7 913-1193 limits assumed): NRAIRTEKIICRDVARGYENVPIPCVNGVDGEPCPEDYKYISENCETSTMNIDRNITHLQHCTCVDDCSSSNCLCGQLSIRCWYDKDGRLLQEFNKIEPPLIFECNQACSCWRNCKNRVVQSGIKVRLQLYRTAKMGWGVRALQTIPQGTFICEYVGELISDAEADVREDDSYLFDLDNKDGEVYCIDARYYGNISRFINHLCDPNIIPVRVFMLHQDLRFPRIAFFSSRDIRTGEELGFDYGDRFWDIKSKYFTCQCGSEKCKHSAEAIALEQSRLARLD
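Readings reflect AlphaScreen signal from monomethyl-H3K9 antibody detection. HMT at 20 nM; substrate b-H3K9 500 nM; cofactor SAM 20 uM; 2 h RT reaction; compounds tested as titrations in qHTS with 15 min preincubation.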
Coupling enz: counter-screen for Giardia aldolase inhibitors: coupling enzyme system | coupling enzyme system counterscreen, AmpLite Red fluorescence | activity change, negative = inhibition, % at 58.2 µM, hits read low | hit rate 0.67% among 290,000 | AID 2472; in the data active means activity change below about -30%
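Counterscreen of the coupled detection system alone, without aldolase: glyceraldehyde-3-phosphate coupling enzymes plus AmpLite Red readout. Compounds at 57.5 uM final, 10 min RT preincubation, 20 min RT reaction, fluorescence 525/598 nm.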
Tau fibril FP: tau fibrillization inhibition (FP). P10636. K18 P301L tau heparin fibrillization, Alexa594 FP, 6 h. Potency, µM (top dose mostly 57.7 µM), inactives show at the highest dose activity, negative = inhibition, most hits filed as inhibitors. hit rate 0.39% among 280,000; further: potency means the concentration at half of the fitted maximal effect; nearly all actives have a fitted effect of over 55% in size
Target sequence (P10636 561-689 P618L limits assumed): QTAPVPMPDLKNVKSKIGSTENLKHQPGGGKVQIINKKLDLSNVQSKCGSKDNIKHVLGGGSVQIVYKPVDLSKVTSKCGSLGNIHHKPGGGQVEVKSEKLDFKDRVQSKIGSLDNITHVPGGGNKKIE
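Steps: dispense K18 P301L tau (15 uM plus 0.24 uM Alexa 594 tracer, final) in pH 7 sodium acetate; add compound; add heparin (20 uM final); incubate 6 hr, 37 C; add ThT (30 uM final); after 1 hr ambient, read FP.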
Tau fluor cs: counter-screen for tau fibril formation inhibitors. tau K18 P301L Alexa594 fluorescence, heparin fibrillization. Potency, µM (titrated, usually from 57.7 µM), without a hit: at the highest dose activity change, negative = decrease. hit rate 0.93% among 280,000; further: potency means the concentration at half of the fitted maximal effect; nearly all actives have a fitted effect of over 55% in size
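Human tau K18 P301L (15 uM unlabeled, 0.24 uM Alexa 594-labeled) in 100 mM sodium acetate pH 7 with 20 uM heparin, 6 hr at 37 C. ThT 30 uM added, 1 hr ambient; Alexa 594 FP and total fluorescence read at 555/632 nm.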
Tau ThT inhib: tau fibrillization inhibition (ThT binding); P10636; recombinant tau K18 P301L (four-repeat tau fragment), heparin-induced fibrillization, ThT fluorescence; AID 1460; Potency, µM (highest dose often 57.4 µM), for inactives: at the highest dose activity, negative = inhibition, most hits filed as inhibitors; hit rate 2.1% among 270,000; further: potency means the concentration at half of the fitted maximal effect; nearly all actives have a fitted effect of over 55% in size
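Heparin-induced (20 uM) aggregation of recombinant human K18 P301L tau, 15 uM unlabeled with 0.24 uM labeled, pH 7 acetate buffer, 6 hr at 37 C with compound. Fibrils quantified by 30 uM ThT fluorescence after 1 hr ambient incubation.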
An asterisk follows results filed as active; ? = inconclusive; . = no result given; [ ] = dose if it differs, or a comment. Shown are actives, neighbours in structure and some others; about 11% of the full set was active somewhere. Unless noted, the call rests on the fitted dose curve; in most records, active means well fitted curve in the direction sought with a large enough effect; inconclusive means small, poorly fitted or top-dose-only effect, or another doubt; inactive means no such curve, though single readings can be large; an effect the other way counts as inactive or inconclusive. Unless noted, on the % scale 0 is the no-effect control and ±100 the full control effect.

SMILES	Sfp PPTase inh	G9a inh	Coupling enz	Tau fibril FP	Tau fluor cs	Tau ThT inhib
Cc1ccc(Cn2ncc3c(NCCN(C)C)ncnc32)cc1	9%	50µM*	5	.	.	.
N#Cc1c(-c2cccs2)nc(SCc2ccc(Cl)cc2)[nH]c1=O	79µM*	-25%	26	3%	3%	3%
Cc1[nH][nH]c(=O)c1C(c1cc([N+](=O)[O-])ccc1O)c1c(C)[nH][nH]c1=O	-17%	22%	-17	-6%	-14%	?
Cc1ccc(C)c(C(=O)COc2ccc(C)nc2[N+](=O)[O-])c1	-20%	?	-3	?	?	16µM*
COc1c(OC(C)=O)ccc(/C=C/c2ccc3ccccc3n2)c1[N+](=O)[O-]	-1%	?	1	?	16µM*[quencher]	10µM*
O=c1c2ccccc2c(/C=N/c2n[nH]c(CCCO)n2)c(O)n1-c1ccccc1Cl	17%	-22%	-1	-11%	-6%	11%
O=C(NCCOc1ccccc1)C1CCC(=O)N(CCN2CCOCC2)C1 (stereo unspecified)	14%	10%	0	.	.	.
c1ccc(OCCCCN2CCOCC2)cc1	-8%	-5%	6	11%	8%	1%
CC(C)N(C(C)C)S(=O)(=O)c1ccc(NN)nc1	79µM*	3%[12.7 µM]	-3	-5%	?	?
O=C(Cn1nc2ccccc2n1)N/N=C/c1cc([N+](=O)[O-])ccc1O	7%	?	10	5%	-18%	?
N#C/C(=C\c1ccc(O)c(O)c1)S(=O)(=O)c1ccccc1	11%	3.2µM*	17	-2%	-18%	-14%
COC(=O)C1=C(C)OC(N)=C(C#N)C1c1cc2cccc(C)c2nc1Cl (stereo unspecified)	-15%	22µM*	-2	-5%	-5%	?
CCN1CCN(CC(=O)c2cc(Cl)ccc2Cl)CC1	-12%	14µM*	-2	6%	-3%	?
O=C(C(c1ccccc1)c1ccccc1)N1CCN(Cc2ccco2)CC1	-28%	4µM*	2	9%	-1%	-11%
COCC(=O)N1CCC2(CCCN(C(=O)Nc3ccc(OC)cc3)C2)CC1	20%	-1%[12.7 µM]	4	.	.	.
Cc1ccc(C)c(NC(=S)NCCSc2ccc(Cl)cc2)c1	15%	2%[59 µM]	-2	-9%	-24%	1%
Cc1ccc(N2C(=O)c3n[nH]c(C)c3C2c2cccnc2)cc1 (stereo unspecified)	7%	50µM*	3	4%	-2%	-7%
Cc1ccccc1NC(=S)/C(=C(\[O-])c1ccc(C)c([N+](=O)[O-])c1)[n+]1ccccc1	-19%	?	-2	2%	-17%	?
COC(=O)c1sc(=S)sc1C(=O)OC	-26%	28µM*	1	?	-19%	3.2µM*
O=C(CSc1nnc(-c2ccccc2)n1Cc1ccco1)Nc1ccc2c(c1)OCCO2	45µM*	40µM*	7	1%	-13%	-17%
NC1=CC(=O)c2cccc3cccc1c23	3.5µM*	?	-34*	?	?	11µM*
COc1ccc2nc(NC(=O)CN3CCN(C)CC3)sc2c1	-3%	?	0	-9%	-12%	-12%
CCOc1ccc(C(C)=O)cc1COc1cccnc1[N+](=O)[O-]	9%	16%	-3	.	.	.
N#C/C(=C(/O)COc1ccc(Br)cc1)c1nnc2n1CCCCC2	6%	-43%	3	6%	-4%	-5%
FC(F)(F)c1cnc(NNC(=S)Nc2cccnc2)c(Cl)c1	-26%	22µM*	-2	-11%	-19%	?
CCN(CC(=O)Nc1c(F)cccc1F)C(=O)Cc1ccc2c(c1)OCCO2	.	13%[12.7 µM]	.	.	.	.
CSc1nc2ccc(NS(=O)(=O)c3c(Cl)cccc3Cl)cc2s1	?	30%[59 µM]	-17	-3%	10µM*[quencher]	?
Cc1ccc(NCc2n[nH]c(=S)n2-c2cccc(Cl)c2)cc1	17%	?	3	7%	-27%	-15%
COc1ccc(Nc2nc(-c3cccs3)nc3ccccc23)cc1	-5%	1%[59 µM]	1	15%	10µM*[quencher]	?
CCC(NC(=O)Nc1cccc(C)c1)c1c(-n2cccc2)sc2c1CCN(C)C2 (stereo unspecified)	.	-31%[59 µM]	.	-12%	-30%	-8%

Screening data as filed in PubChem.
